From PubChem BioAssay
Where “and” joins values, the source holds several entries; their conditions need not be identical. Identical values can stand only once. Calls of active or inactive are those of the source.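 Rule for the calls, unless noted: active = inhibition at or above 50% relative to wild type and mutant plate controls; inactive = inhibition below 50%.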

Columns and labels:
[1] = inhibitors of mutant huntingtin aggregation, primary screen, imaging, exon1htt(103Q)mCFP cells, high-content imaging (AID 483;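 active = visual image review flags a hit and inhibition of aggregation exceeds 20%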;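 note: compound exposure lasted 3 days before fixation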;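 for nuclei count: percent of the per-plate median nuclei count of sample wells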); conditions: exon1htt(103Q)mCFP cell line, aggregate imaging, at 2 µM; inhibition of aggregation: stronger effect = higher value; nuclei count: measured here: cell count, toxicity
[2] = inhibitors of E-selectin induction by TNFa, primary screen, imaging, HUVEC, immunofluorescence, MLSMR starter and 10KST1 sets (AID 487;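 active = visually confirmed hit in the image check and inhibition above 20%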;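 for inhibition: signal is fraction of cell area covered by stained E-selectin grains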;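 for nuclei count: 100% = median nuclei count of all wells on the same plate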); conditions: HUVEC TNFalpha-induced E-selectin immunofluorescence imaging, at 2 µM; inhibition: stronger effect = higher value; nuclei count: measured here: cell number, toxicity
[3] = DUSP6 inhibitors restoring Erk phosphorylation by chemical complementation, primary imaging in DUSP6-transfected HeLa (AID 609;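 active = compounds giving at least 50% inhibition in the cell-based MKP-3 phosphatase rescue imaging test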;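 for inhibition: phospho-Erk level distribution per well compared with pooled transfected vehicle control wells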); conditions: HeLa MKP-3 transfected, phospho-Erk imaging KS statistic, at 10 µM, cells stimulated with TPA for 15 min
[4] = biological target: Dual specificity protein phosphatase 6 (Homo sapiens) (UniProt Q16828); experiment: as above; conditions: HeLa MKP-3 transfected, phospho-Erk imaging KS statistic; at 10 µM; stronger effect = higher value; cells stimulated with TPA for 15 min
[5] = biological target: Voltage-gated potassium channel subunit beta-2 (Rattus norvegicus) (UniProt P62483); experiment: KvBeta enzyme negative modulators, primary screen, biochemical, NADPH fluorescence (AID 622;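 active = fluorescence slope higher than the sample average by over 3 SD, cut at about -0.22 in these data, passing the limit was not always enough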;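 note: slope of raw intensity against log time taken from 70 to 1610 s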); conditions: recombinant KvBeta, 4-cyanobenzaldehyde reduction, at 10 µM, stronger effect = higher value
[6] = biological target: Voltage-gated potassium channel subunit beta-2 (Rattus norvegicus) (UniProt P62483); experiment: KvBeta positive modulators, primary screen, biochemical, NADPH fluorescence (AID 623;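 active = NADPH fluorescence slope more negative than the mean of all samples by about 3 SD, 99.7% confidence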;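 note: fluorescence intensity change per second fitted from 20 to 320 s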); conditions: Recombinant KvBeta, NADPH fluorescence decrease slope, 10 min; at 10 µM; stronger effect = lower value
[7] = biological target: Alpha-2C adrenergic receptor (Homo sapiens) (UniProt P18825); experiment: modulators of alpha2C/GIRK thallium flux, primary screen, cell-based, HEK293 alpha2C/GIRK1/2 (AID 624;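 active = fluorescence slope after compound addition differing from the mean of all screened samples at 99.7% confidence, in either direction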;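 note: slope of fluorescence ratio to pre-addition baseline per second over 15 to 24 s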); conditions: thallium flux BTC fluorescence, at 10 µM, actives lie on both sides
[8] = inhibitors of larval lipid processing in zebrafish, primary screen, whole organism, PED6 fluorescence, gall bladder and intestine (AID 686;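 active = a full or partial loss of lipid-probe fluorescence in the fish gall bladder, intestine or both, judged by eye; inactive = no fluorescence loss, or compound toxic to the fish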;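 note: larvae 5 to 7 days old with five fish per well; signal comes from phospholipase A2 cleavage of quenched PED6 carried via bile; overnight exposure to compound and PED6 before scoring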); conditions: Zebrafish larvae PED6 lipid processing, fluorescence scoring; screened at 20 µM (by protocol)
[9] = inhibitors of Chlamydomonas gravitaxis, primary screen, whole organism, Chlamydomonas reinhardtii, WT vs cilia-less mutant, absorbance, 96-well (AID 463189); conditions: OD600 absorbance, 2 days, at 10 µM, stronger effect = higher value;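 note: 0% = wild type cc124 cells in DMSO and 100% = ciliumless bld1 mutant cells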
[10] = inhibitors of Sendai virus-induced IRF3 signaling, primary screen, TLR/RLR signaling modifier project, cell-based, Sendai virus stimulus, luciferase, 10K MLSCN set (AID 602276;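 active = inhibition at or above 50% at 10 µM; inactive = inhibition below 50%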;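 note: firefly luciferase from ISG56 promoter only with Renilla not read in this screen; 0% = Sendai virus plus DMSO and 100% = medium plus DMSO without virus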); conditions: HEK293 RL24 IRF3 luciferase reporter, at 10 µM, stronger effect = higher value
[11] = inhibitors of poly I:C-induced TLR3 signaling, primary screen, cell-based, poly I:C stimulus, luciferase, 10K MLSCN set (AID 602277;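 active = inhibition of the reporter signal at or above 50%; inactive = inhibition below 50%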); conditions: HEK293-TLR3 RL24 IRF3 luciferase reporter, at 10 µM, stronger effect = higher value
[12] = measured here: cell density z-score
[13] = measured here: nuclear c-Myc green intensity z-score
[14] = measured here: nuclear pErk red intensity z-score, stronger effect = higher value

Chain of Alpha-2C adrenergic receptor (Homo sapiens) (P18825 whole entry, looked up): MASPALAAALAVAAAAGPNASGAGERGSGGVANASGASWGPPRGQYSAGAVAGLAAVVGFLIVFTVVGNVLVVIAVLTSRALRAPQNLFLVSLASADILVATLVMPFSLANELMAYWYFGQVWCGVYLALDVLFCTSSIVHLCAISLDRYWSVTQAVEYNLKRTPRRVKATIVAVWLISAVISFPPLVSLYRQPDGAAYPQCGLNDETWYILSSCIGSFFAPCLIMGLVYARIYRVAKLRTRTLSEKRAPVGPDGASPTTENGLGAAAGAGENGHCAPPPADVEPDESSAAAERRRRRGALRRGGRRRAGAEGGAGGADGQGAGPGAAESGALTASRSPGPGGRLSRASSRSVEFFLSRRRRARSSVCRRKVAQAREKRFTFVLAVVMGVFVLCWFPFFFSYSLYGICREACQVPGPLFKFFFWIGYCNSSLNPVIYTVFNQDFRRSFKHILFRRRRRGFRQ
Chain of Voltage-gated potassium channel subunit beta-2 (Rattus norvegicus) (P62483 whole entry, looked up): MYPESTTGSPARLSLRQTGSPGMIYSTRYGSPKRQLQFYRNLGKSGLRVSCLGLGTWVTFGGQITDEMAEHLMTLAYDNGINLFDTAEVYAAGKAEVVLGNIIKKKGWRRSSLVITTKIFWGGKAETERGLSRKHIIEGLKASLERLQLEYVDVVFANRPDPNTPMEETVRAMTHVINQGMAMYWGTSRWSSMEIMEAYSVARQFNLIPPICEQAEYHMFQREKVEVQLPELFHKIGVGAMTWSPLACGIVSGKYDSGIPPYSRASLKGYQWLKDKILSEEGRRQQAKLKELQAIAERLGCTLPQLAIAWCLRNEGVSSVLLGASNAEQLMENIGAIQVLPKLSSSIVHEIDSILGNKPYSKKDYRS
Chain of Dual specificity protein phosphatase 6 (Homo sapiens) (Q16828 whole entry, looked up): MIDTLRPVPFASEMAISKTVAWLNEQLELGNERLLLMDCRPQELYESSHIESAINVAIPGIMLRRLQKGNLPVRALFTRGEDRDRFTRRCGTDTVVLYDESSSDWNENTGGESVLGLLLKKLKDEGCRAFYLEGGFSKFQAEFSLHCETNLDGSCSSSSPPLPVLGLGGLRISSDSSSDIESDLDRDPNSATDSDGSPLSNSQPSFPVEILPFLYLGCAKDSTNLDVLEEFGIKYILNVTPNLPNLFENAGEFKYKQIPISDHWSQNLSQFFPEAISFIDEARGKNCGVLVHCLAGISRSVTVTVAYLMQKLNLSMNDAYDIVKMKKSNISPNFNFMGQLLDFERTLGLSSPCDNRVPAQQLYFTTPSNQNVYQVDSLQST

Question: What does the source list for `O=C1CCc2cc(OCCCCc3nnnn3C3CCCCC3)ccc2N1`?
Answer: inhibition of aggregation [1]: 14.7% (inactive); nuclei count [1]: 106%; inhibition [2]: -114% (inactive); nuclei count [2]: 136%; z-score [3, 12]: 0.404; z-score [3, 13]: -0.117; z-score [3, 14]: -0.524; inhibition [4]: 27.1% (inactive); fluorescence slope [5]: -0.456 (inactive); NADPH fluorescence slope [6]: -6.4e-05 (inactive); slope [7]: 0.00334 (inactive); outcome [8]: inactive; inhibition [9]: 3.02% (inactive) and 2.15% (inactive); inhibition [10]: -3.33% (inactive); inhibition [11]: 20.5% (inactive)

Question: Which results are given for `COc1ccc(CN(CCN(C)C)c2ccccn2)cc1`?
Answer: inhibition of aggregation [1]: -1.2% (inactive); nuclei count [1]: 105%; inhibition [2]: -37.9% (inactive); nuclei count [2]: 113%; z-score [3, 12]: -0.442; z-score [3, 13]: -0.558; z-score [3, 14]: 1.54; inhibition [4]: 3.45% (inactive); fluorescence slope [5]: -0.507 (inactive); NADPH fluorescence slope [6]: 9.4e-06 (inactive); slope [7]: 0.00533 (inactive); outcome [8]: inactive; inhibition [9]: 3.64% (inactive) and 20.5% (inactive); inhibition [10]: 16.8% (inactive); inhibition [11]: 30.1% (inactive)

Question: Which results are given for `CC1(C)O[C@@H]2C[C@H]3[C@@H]4CCC5=CC(=O)C=C[C@]5(C)[C@@]4(F)[C@@H](O)C[C@]3(C)[C@]2(C(=O)CO)O1`?
Answer: inhibition of aggregation [1]: -6.5% (inactive); nuclei count [1]: 62.6%; inhibition [2]: -115% (inactive); nuclei count [2]: 116%; z-score [3, 12]: 0.696; z-score [3, 13]: -0.511; z-score [3, 14]: -0.313; inhibition [4]: -2.46% (inactive); fluorescence slope [5]: -0.515 (inactive); NADPH fluorescence slope [6]: -2.4e-05 (inactive); slope [7]: 0.00512 (inactive); outcome [8]: inactive; inhibition [9]: -13.3% (inactive); inhibition [10]: -3.36% (inactive); inhibition [11]: 10.8% (inactive)

Question: For `CN(C)C(=O)Oc1ccc[n+](C)c1`, which inhibition of aggregation [1] is on record?
Answer: -10% (inactive)

Question: And the nuclei count [1]?
Answer: 104%

Question: What about the inhibition [2] of the same compound?
Answer: -27% (inactive)

Question: And the nuclei count [2]?
Answer: 132%

Question: And the z-score [3, 12]?
Answer: -0.869

Question: And the z-score [3, 13]?
Answer: 0.159

Question: What about the z-score [3, 14] of the same compound?
Answer: 0.378

Question: What about the inhibition [4] of the same compound?
Answer: 13.3% (inactive)

Question: And the fluorescence slope [5]?
Answer: -0.448 (inactive)

Question: And the NADPH fluorescence slope [6]?
Answer: -5.3e-05 (inactive)

Question: What about the slope [7] of the same compound?
Answer: 0.005 (inactive)

Question: What about the outcome [8] of the same compound?
Answer: inactive

Question: And the inhibition [9]?
Answer: -1.87% (inactive) and 14.9% (inactive)

Question: And the inhibition [10]?
Answer: 6.65% (inactive)

Question: What about the inhibition [11] of the same compound?
Answer: 26.9% (inactive)

Question: For `CNCCC(Oc1ccc(C(F)(F)F)cc1)c1ccccc1` (stereo not given), which inhibition of aggregation [1] is on record?
Answer: 10.2% (inactive)

Question: And the nuclei count [1]?
Answer: 100%

Question: What about the inhibition [2] of the same compound?
Answer: -36.9% (inactive)

Question: And the nuclei count [2]?
Answer: 127%

Question: What about the z-score [3, 12] of the same compound?
Answer: -0.242

Question: What about the z-score [3, 13] of the same compound?
Answer: 0.755

Question: And the z-score [3, 14]?
Answer: 0.581

Question: What about the inhibition [4] of the same compound?
Answer: 12.4% (inactive)

Question: And the fluorescence slope [5]?
Answer: -0.447 (inactive)

Question: What about the NADPH fluorescence slope [6] of the same compound?
Answer: -4.5e-05 (inactive)

Question: What about the slope [7] of the same compound?
Answer: 0.00359 (inactive)

Question: And the outcome [8]?
Answer: inactive

Question: And the inhibition [9]?
Answer: 1.27% (inactive) and 34.8% (inactive)

Question: And the inhibition [10]?
Answer: 21% (inactive)

Question: And the inhibition [11]?
Answer: 34.3% (inactive)

Question: Which inhibition of aggregation [1] does the source give for `CC(=O)OCC1=C(C(=O)O)N2C(=O)[C@@H](NC(=O)Cc3cccs3)[C@H]2SC1` here?
Answer: -14.4% (inactive)

Question: And the nuclei count [1]?
Answer: 85.4%

Question: And the inhibition [2]?
Answer: -35% (inactive)

Question: And the nuclei count [2]?
Answer: 116%

Question: And the z-score [3, 12]?
Answer: -0.65

Question: And the z-score [3, 13]?
Answer: -0.0505

Question: And the z-score [3, 14]?
Answer: -0.555

Question: What about the inhibition [4] of the same compound?
Answer: 17.3% (inactive)

Question: What about the fluorescence slope [5] of the same compound?
Answer: -0.429 (inactive)

Question: What about the NADPH fluorescence slope [6] of the same compound?
Answer: -5.9e-05 (inactive)

Question: And the slope [7]?
Answer: 0.00483 (inactive)

Question: What about the outcome [8] of the same compound?
Answer: inactive

Question: And the inhibition [9]?
Answer: 7.69% (inactive) and 18.3% (inactive)

Question: And the inhibition [10]?
Answer: 10.9% (inactive)

Question: What about the inhibition [11] of the same compound?
Answer: 35.2% (inactive)

Question: For `COc1cc(C2Oc3cc(C4Oc5cc(O)cc(O)c5C(=O)C4O)ccc3OC2CO)ccc1O` (stereo not given), which inhibition of aggregation [1] is on record?
Answer: 15.4% (inactive)

Question: And the nuclei count [1]?
Answer: 94.5%

Question: And the inhibition [2]?
Answer: -86.6% (inactive)

Question: What about the nuclei count [2] of the same compound?
Answer: 118%

Question: What about the z-score [3, 12] of the same compound?
Answer: -0.357

Question: What about the z-score [3, 13] of the same compound?
Answer: 0.711

Question: And the z-score [3, 14]?
Answer: -0.479

Question: And the inhibition [4]?
Answer: -8.38% (inactive)

Question: What about the fluorescence slope [5] of the same compound?
Answer: -0.479 (inactive)

Question: What about the NADPH fluorescence slope [6] of the same compound?
Answer: 1.9e-05 (inactive)

Question: What about the slope [7] of the same compound?
Answer: 0.00477 (inactive)

Question: And the outcome [8]?
Answer: inactive

Question: What about the inhibition [9] of the same compound?
Answer: -8.52% (inactive)

Question: And the inhibition [10]?
Answer: -16.8% (inactive)

Question: What about the inhibition [11] of the same compound?
Answer: -16.2% (inactive)

Question: Which inhibition of aggregation [1] does the source give for `CN1Cc2c(N)cccc2C(c2ccccc2)C1` (stereo not given) here?
Answer: 5.1% (inactive)

Question: And the nuclei count [1]?
Answer: 95.3%

Question: What about the inhibition [2] of the same compound?
Answer: -73% (inactive)

Question: What about the nuclei count [2] of the same compound?
Answer: 131%

Question: And the z-score [3, 12]?
Answer: -0.942

Question: And the z-score [3, 13]?
Answer: 0.0925

Question: And the z-score [3, 14]?
Answer: 1.7

Question: And the inhibition [4]?
Answer: 3.45% (inactive)

Question: And the fluorescence slope [5]?
Answer: -0.505 (inactive)

Question: And the NADPH fluorescence slope [6]?
Answer: -5.7e-05 (inactive)

Question: What about the slope [7] of the same compound?
Answer: 0.00524 (inactive)

Question: What about the outcome [8] of the same compound?
Answer: inactive

Question: And the inhibition [9]?
Answer: 70.5% (active) and 60.3% (active)

Question: And the inhibition [10]?
Answer: 9.51% (inactive)

Question: And the inhibition [11]?
Answer: 22.5% (inactive)

Question: For `Oc1c(I)cc(Cl)c2cccnc12`, which inhibition of aggregation [1] is on record?
Answer: -1.7% (inactive)

Question: And the nuclei count [1]?
Answer: 76.8%

Question: And the inhibition [2]?
Answer: -52% (inactive)

Question: What about the nuclei count [2] of the same compound?
Answer: 108%

Question: And the z-score [3, 12]?
Answer: -0.367

Question: What about the z-score [3, 13] of the same compound?
Answer: 0.593

Question: And the z-score [3, 14]?
Answer: -0.324

Question: What about the inhibition [4] of the same compound?
Answer: 23.4% (inactive)

Question: What about the fluorescence slope [5] of the same compound?
Answer: -0.459 (inactive)

Question: And the NADPH fluorescence slope [6]?
Answer: -3.6e-05 (inactive)

Question: What about the slope [7] of the same compound?
Answer: 0.00439 (inactive)

Question: And the outcome [8]?
Answer: inactive

Question: And the inhibition [9]?
Answer: -0.595% (inactive)

Question: And the inhibition [10]?
Answer: 0.651% (inactive)

Question: And the inhibition [11]?
Answer: 31.6% (inactive)

Question: Which results are given for `CCOc1ccc2nc(S(N)(=O)=O)sc2c1`?
Answer: inhibition of aggregation [1]: -4.8% (inactive); nuclei count [1]: 112%; inhibition [2]: -20.9% (inactive); nuclei count [2]: 127%; z-score [3, 12]: 1.44; z-score [3, 13]: 0.726; z-score [3, 14]: -0.916; inhibition [4]: 21.2% (inactive); fluorescence slope [5]: -0.485 (inactive); NADPH fluorescence slope [6]: -5.5e-05 (inactive); slope [7]: 0.00518 (inactive); outcome [8]: inactive; inhibition [9]: 31% (inactive); inhibition [10]: 3.12% (inactive); inhibition [11]: -17% (inactive)

Question: What does the source list for `C[C@H]1C[C@H]2[C@@H]3CCC4=CC(=O)C=C[C@]4(C)[C@@]3(Cl)[C@@H](O)C[C@]2(C)[C@@]1(O)C(=O)CO`?
Answer: inhibition of aggregation [1]: -11.8% (inactive); nuclei count [1]: 69.5%; inhibition [2]: -5.2% (inactive); nuclei count [2]: 113%; z-score [3, 12]: 0.584; z-score [3, 13]: -0.957; z-score [3, 14]: -0.321; inhibition [4]: -4.44% (inactive); fluorescence slope [5]: -0.496 (inactive); NADPH fluorescence slope [6]: -7.9e-05 (inactive); slope [7]: 0.00488 (inactive); outcome [8]: inactive; inhibition [9]: -5.54% (inactive); inhibition [10]: 8.02% (inactive); inhibition [11]: 22.6% (inactive)
